Source: PubChem BioAssay (The Scripps Research Institute Molecular Screening Center)
pPAFAH FP inh: pPAFAH enzyme inhibitors, primary screen, biochemical, fluorescence polarization, human. Platelet-activating factor acetylhydrolase (Homo sapiens), Q13093. recombinant pPAFAH, FP-rhodamine probe fluorescence polarization. inhibition, % at 3.39 µM. 1.5% of 330,000 active;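 active means inhibition above the mean inhibition across the screen plus 3 SD, cut at about 25% in these data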;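 further: inhibitors block binding of the rhodamine activity-based probe so polarization drops; 0% = enzyme with DMSO and 100% = wells lacking pPAFAH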
Target sequence (Q13093 whole entry, looked up): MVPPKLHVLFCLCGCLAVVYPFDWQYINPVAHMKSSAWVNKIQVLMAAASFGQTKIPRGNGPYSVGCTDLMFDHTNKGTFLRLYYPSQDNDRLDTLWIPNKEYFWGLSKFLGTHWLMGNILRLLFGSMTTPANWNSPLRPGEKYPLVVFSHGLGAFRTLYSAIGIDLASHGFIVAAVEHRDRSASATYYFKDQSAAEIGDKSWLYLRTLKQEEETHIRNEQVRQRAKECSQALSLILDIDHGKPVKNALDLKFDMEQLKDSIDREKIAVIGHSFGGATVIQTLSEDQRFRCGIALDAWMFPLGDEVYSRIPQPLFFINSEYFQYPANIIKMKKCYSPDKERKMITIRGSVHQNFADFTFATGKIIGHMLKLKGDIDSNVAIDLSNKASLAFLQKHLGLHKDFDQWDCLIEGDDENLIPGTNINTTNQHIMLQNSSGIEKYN
PAFAH1B3 inh: PAFAH1B3 enzyme inhibitors, primary screen, biochemical, fluorescence polarization, human | Platelet-activating factor acetylhydrolase IB subunit alpha1 (Homo sapiens), Q15102 | recombinant PAFAH1B3, FP-rhodamine probe | inhibition, % at 3.39 µM | 0.28% of 340,000 active;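 active means inhibition above the screen-wide average of all tested compounds plus 3 SD, cut at about 25% in these data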;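 further: 0% = enzyme with DMSO only and 100% = wells lacking PAFAH1B3 protein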
LYPLA1 counter: LYPLA1 inhibitors, primary screen, counter-screen for PME1 inhibitor project, biochemical, fluorescence polarization, FP-Rh probe ABPP; inhibition, % at 5.9 µM; 0.16% of 320,000 active; recombinant LYPLA1; Acyl-protein thioesterase 1 (Homo sapiens), O75608;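 active means inhibition above the mean of all tested compounds plus 3 SD, set per campaign, cut at about 14% in these data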;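 further: inhibitors block serine hydrolase probe labeling of LYPLA1 so polarization falls; 0% = enzyme with DMSO and 100% = wells lacking LYPLA1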
PAFAH1B2 inh: PAFAH1B2 enzyme inhibitors, primary screen, biochemical, fluorescence polarization, human; AID 492953, 2010; 1.2% of 340,000 active; inhibition, % at 3.39 µM; Platelet-activating factor acetylhydrolase IB subunit alpha2 (Homo sapiens), P68402; recombinant PAFAH1B2, FP-rhodamine activity probe;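 active means inhibition above the mean of all tested compounds plus 3 SD, cut at about 24% in these data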;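 further: 0% = enzyme with DMSO and 100% = wells lacking PAFAH1B2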
PAFAH2 FP inh: PAFAH2 enzyme inhibitors, primary screen, biochemical, fluorescence polarization, human. inhibition, % at 3.39 µM. 0.99% of 340,000 active. Platelet-activating factor acetylhydrolase 2, cytoplasmic (Homo sapiens), Q99487. recombinant PAFAH2, FP-rhodamine activity probe;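 active means inhibition above the mean over all tested compounds plus 3 SD, cut at about 30% in these data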;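 further: inhibitors block probe labeling of enzyme so polarization drops; 0% = enzyme with DMSO and 100% = wells lacking PAFAH2 protein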
LYPLA2 inh: LYPLA2 inhibitors, primary screen, counter-screen for PME1 inhibitor project, biochemical, fluorescence polarization, FP-Rh probe ABPP. Acyl-protein thioesterase 2 (Homo sapiens), O95372. recombinant LYPLA2. inhibition, % at 5.9 µM. 0.38% of 320,000 active;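 active means inhibition above the screen-wide mean plus 3 SD, limit set per campaign, cut at about 26% in these data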;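 further: 0% = LYPLA2 with DMSO and 100% = wells lacking LYPLA2 enzyme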
PAFAH2 confirm: PAFAH2 enzyme inhibitors, confirmation, biochemical, fluorescence polarization, human. shares compounds with PAFAH2 FP inh. recombinant PAFAH2, FP-rhodamine activity probe. inhibition, % at 3.39 µM. 65% of 2,300 active;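 active means mean inhibition over three repeats above a set limit taken from the earlier primary screen, cut at about 30% in these data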;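 further: inhibitor blocks binding of rhodamine activity probe so polarization falls; 0% = enzyme with DMSO and 100% = wells lacking PAFAH2 protein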
Numbers without * were called inactive; nt = no result given. Sampled rows, rich in hits. Any-hit rate of the full collection: about 2.9%.

SMILES	pPAFAH FP inh	PAFAH1B3 inh	LYPLA1 counter	PAFAH1B2 inh	PAFAH2 FP inh	LYPLA2 inh	PAFAH2 confirm
O=C(COC(=O)/C=C/c1ccc(S(=O)(=O)N2CCOCC2)cc1)Nc1ccccc1F	9.1	9.8	nt	5.9	59.5*	nt	42.1*
CCOC(=O)c1nnn(-c2nonc2N)c1CN(C)C1CCCCC1	-0.7	3.4	0.5	6.1	5.6	10.1	nt
CCN(CC)S(=O)(=O)c1ccc(/C=C/C(=O)OCC(=O)NNC(=O)c2ccc(OC)cc2)cc1	21.4	9.2	1.9	2.4	43.2*	-1.3	28.3
O=C(CCn1c(=O)oc2ccccc21)Nc1cccc(Cl)c1	8.8	8.2	2.5	1.0	42.8*	2.3	15.4
Cc1nn(-c2ccccc2)c(C)c1NC(=O)COC(=O)/C=C/c1ccccc1	5.9	3.3	-3.7	1.2	38.6*	-5.8	32.3*
CCN(CC)S(=O)(=O)c1cccc(-n2c(O)c(C=Nc3ccccc3C(=O)O)c3ccccc3c2=O)c1	10.5	0.3	4.8	2.7	88.9*	5.2	73.1*
COc1ccc(CC(=O)Nc2sc3c(c2C(N)=O)CCCC3)cc1	12.4	2.0	2.0	4.9	5.5	-1.3	nt
CCc1ccc(CN(C)Cc2nc(COc3ccccc3)no2)nc1	10.3	7.9	-1.9	0.2	29.8*	-1.9	12.8
O=C(COC(=O)/C=C/c1ccc(S(=O)(=O)N2CCOCC2)cc1)NCc1ccc(F)cc1	8.6	20.7	1.3	2.4	38.7*	10.8	34.5*
Cc1ccc(-c2nc3ccccc3[nH]2)cc1NC(=S)NC(=O)c1ccccc1Br	-27.0	-6.3	-35.8	-14.5	-71.5	-66.9	nt
Cc1ccc(Cn2nc(C)c(NC(=O)CSc3n[nH]c(C)c3[N+](=O)[O-])c2C)cc1	-0.8	-5.6	-4.8	1.9	3.5	-4.1	nt
CCCNC(=O)COC(=O)c1ccc(OCC(=O)Nc2ccccc2OC)c(OC)c1	-2.0	-6.0	-0.5	0.0	51.4*	-2.6	44.8*
O=C(O)c1cccc(Oc2ccc([N+](=O)[O-])cc2)c1	4.2	5.9	-2.6	5.2	2.1	1.0	nt
CCCCn1c(-c2ccc(Br)cc2F)nc2c1c(=O)[nH]c(=O)n2CC(C)C	4.8	2.0	-0.1	-3.1	4.2	-3.7	nt
S=c1[nH]nc(-c2ccco2)n1/N=C/C=C/c1ccco1	18.4	17.6	-5.5	4.2	46.2*	-2.7	-0.4
CCc1cc(=O)oc2cc(C)cc(OCc3nn[nH]n3)c12	-0.9	-0.2	0.4	-1.1	10.3	7.0	nt
CN(C)c1ccc(C(=O)OCC(=O)c2cccs2)cc1	3.4	3.3	-0.9	-1.2	70.8*	-1.3	75.8*
CC1CCC(C(C)C)C(OC(=O)COC(=O)c2ccc(N)cc2)C1 (stereo unspecified)	7.1	-3.7	-4.7	14.8	53.5*	-1.1	33.8*
COc1cccc2c1C(=O)C=C(C)C2=O	0.8	10.6	0.7	1.5	2.6	-3.0	nt
Cc1ccc(F)cc1NC(=O)COC(=O)c1ccc2ncsc2c1	-3.0	8.2	-1.3	-8.0	49.3*	3.0	54.4*
CN(C)CCCN1c2ccc([N+](=O)[O-])cc2CCc2cc([N+](=O)[O-])ccc21	-0.6	6.5	0.1	-0.1	3.1	-7.1	nt
Cc1csc(=Nc2ccccc2)n1C	2.5	4.1	-4.4	0.0	-4.5	-6.7	nt
